Our source for the outcome, Potency and max response values is PubChem BioAssay (Tox21).

Test [1] in a line: qHTS RealTime-Glo MT Cell Viability Assay in HepG2 cells - 40 hour (AID 1224870). Note: nearly all actives have a fitted effect of over 50% in size. In outline: (§1)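 HepG2 cells (600/well) mixed with RealTime-Glo MT reagent, settled 5 h at 37 C/5% CO2 before compound addition. Nonlytic NanoLuc luminescence from viable-cell prosubstrate reduction read repeatedly during 40 h treatment at 37 C.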
A general note: In qHTS, concentration-response curves come from the screen itself.

Test [2] in a line: A CellTox Green Cytotoxicity Assay to monitor cytotoxicity in HEK293 cells - 40 hour (AID 1224871). Note: nearly all actives have a fitted effect of over 45% in size. Put shortly: (§2)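 Tox21 screen in HEK293: membrane-impermeant cyanine dye fluoresces on binding dead-cell DNA; compound pinned 5 h post-seeding, plates held at 37 C, signal read repeatedly through 40 h.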
Test [3] can be described thus: qHTS RealTime-Glo MT Cell Viability Assay in HEK293 cells - 16 hour (AID 1224872). Note: nearly all actives have a fitted effect of over 50% in size. Note: potency is the fitted concentration of half-maximal effect. Put shortly: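 Nonlytic real-time viability readout: viable cells convert prosubstrate to NanoLuc substrate, giving luminescence proportional to live cell number. HEK293, 600 cells/well, compound added after 5 h, continuous culture at 37 C.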
Test [4] is described as follows: qHTS RealTime-Glo MT Cell Viability Assay in HepG2 cells - 8 hour (AID 1224873). Note: nearly all actives have a fitted effect of over 55% in size. In outline: as §1
Test [5] is described as follows: qHTS RealTime-Glo MT Cell Viability Assay in HEK293 cells - 40 hour (AID 1224874). Note: nearly all actives have a fitted effect of over 50% in size. Note: potency is the fitted concentration of half-maximal effect. The settings on record: RealTime-Glo luminescence; max response: active compounds read low. In outline:
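HEK293 + NanoLuc + prosubstrate, 600 cells/well; 5 h, 37 C/5% CO2; compound 23 nL in DMSO by pintool; 37 C; luminescence read at 0, 8, 16, 24, 32 and 40 h time points.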

A short description of test [6]: A CellTox Green Cytotoxicity Assay to monitor cytotoxicity in HEK293 cells - 24 hour (AID 1224875). Note: series mostly up to about 77 µM; nearly all actives have a fitted effect of over 45% in size. Put shortly: as §2
Test [7] is described as follows: A CellTox Green Cytotoxicity Assay to monitor cytotoxicity in HepG2 cells - 16 hour (AID 1224876). Note: nearly all actives have a fitted effect of over 45% in size. Put shortly: (§3)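 Measurements at 0, 8, 16, 24, 32 and 40 h of treatment captured CellTox Green fluorescence in HepG2 cells that had been co-plated with reagent and preincubated 5 h at 37 C/5% CO2.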
The nature of test [8]: qHTS RealTime-Glo MT Cell Viability Assay in HepG2 cells - 32 hour (AID 1224877). Note: nearly all actives have a fitted effect of over 55% in size. In outline:
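Luminescence read-out: viable HepG2 cells reduce a prosubstrate to a NanoLuc substrate, giving a signal proportional to live cell number. Reads taken at 0, 8, 16, 24, 32 and 40 h of compound exposure at 37 C.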

Test [9] can be described thus: A CellTox Green Cytotoxicity Assay to monitor cytotoxicity in HepG2 cells - 24 hour (AID 1224878). Note: nearly all actives have a fitted effect of over 45% in size. In outline:
as §3

A short description of test [10]: A CellTox Green Cytotoxicity Assay to monitor cytotoxicity in HepG2 cells - 40 hour (AID 1224879). Note: nearly all actives have a fitted effect of over 40% in size. Put shortly: as §3

Values joined by “and” are separate entries in the source; they are usually repeats but may differ in a detail not shown here. Identical values can stand only once. Results filed as inconclusive are left out. Values without a mark were called inactive. Active and inactive are the calls of the source. Calls come from the whole dose curve; as a rule, active = well fitted curve in the direction sought with a large enough effect in the repeat runs; inconclusive = weak or mixed curves; inactive = no such curve, though single readings can be large; an effect the other way counts as inactive or inconclusive.
% is set by controls: 0 for no effect and ±100 for the full control effect.

`CNC(=O)Oc1ccc2c(c1)[C@]1(C)CCN(C)[C@@H]1N2C`: the call in test [1], in [7] and in [8] was inactive. For the same compound, the Potency result in test [2], in [3], in test [4], in test [6], in test [9] and in test [10] was “inactive” each time. Moreover, the max response in test [5] is 4.52% and 8.75%.
With `CCCCCCCO`, the call in [1], in [7] and in [8] was inactive. For the same compound, the Potency result in test [2], in [3], in test [4], in test [6], in test [9] and in test [10] was “inactive” throughout. Besides, the max response in test [5] was 10.9% and 3.74%.
Turning to `O=[N+]([O-])c1ccc2nc[nH]c2c1`, the call in test [1], in [7] and in [8] was inactive. Also, the Potency entry in test [2], in [3], in test [4], in test [6], in test [9] and in test [10] was “inactive” throughout. In test [5], the max response was 4.04% and -21.2%.
As to `CC(C)CCCCCCCOC(=O)CCCCC(=O)OCCCCCCCC(C)C`, the result in test [1], in test [7] and in [8] was inactive. Moreover, the Potency result in [2], in [3], in test [4], in [6], in test [9] and in [10] was “inactive” in each case. Also, the max response in [5] was -6.27% and 3.22%.
Take `Nc1nc(N)nc(-c2ccccc2)n1`: the compound was classed as inactive in test [1], in [7] and in test [8]. Moreover, the Potency entry in test [2], in [3], in [4], in test [6], in [9] and in test [10] was “inactive” throughout. For the same compound, the max response in [5] is -23.1% and 0.641%.
On to `CC(C)OP(=O)(CP(=O)(OC(C)C)OC(C)C)OC(C)C`, for which the call in test [1], in [7] and in test [8] was inactive. The Potency entry in test [2], in test [3], in [4], in test [6], in [9] and in [10] was “inactive” throughout. Moreover, the max response in test [5] was 4.3% and 0.573%.
`N#Cc1ccccc1`: the call in test [1], in test [7] and in [8] was inactive. In addition, the Potency entry in test [2], in test [3], in [4], in [6], in [9] and in test [10] was “inactive” each time. In [5], the max response is 6.77% and 3.17%.
With `COc1ccccc1OCC(O)CO` (stereo not given), the compound was classed as inactive in test [1], in [7] and in test [8]. For the same compound, the Potency entry in [2], in test [3], in [4], in test [6], in test [9] and in [10] was “inactive” each time. Also, the max response in test [5] is 1.4% and 1.84%.
Take `CC(C)(C)c1cc(Cc2cc(C(C)(C)C)c(O)c(C(C)(C)C)c2)cc(C(C)(C)C)c1O`: the result in [1], in [7] and in test [8] was inactive. Moreover, the Potency result in test [2], in test [3], in [4], in test [6], in test [9] and in [10] was “inactive” in each case. The max response in test [5] was 3.98% and -14.3%.
Turning to `NCCNCCN`, the compound was called inactive in test [1], in [7] and in [8]. Moreover, the Potency entry in test [2], in [3], in test [4], in [6], in test [9] and in test [10] was “inactive” throughout. For the same compound, the max response in test [5] was -1.22% and 0.475%.
With `CC(=O)CC(C)(C)O`, the outcome in [1], in test [7] and in [8] was inactive. In addition, the Potency result in test [2], in [3], in test [4], in test [6], in test [9] and in test [10] was “inactive” throughout. Moreover, the max response in test [5] is 0.169% and 3.54%.
On to `CN(C)c1ccc(Cc2ccc(N(C)C)cc2)cc1`, for which the compound was called inactive in [1], in [7] and in test [8]. In addition, the Potency entry in [2], in test [4], in test [6], in test [9] and in test [10] was “inactive” each time. In addition, the Potency in test [3] is 21.9 µM (active); in [5] it was 19.6 µM (active) and 24.5 µM (active).
`COc1ccc([N+](=O)[O-])cc1N`: the result in test [1], in test [7] and in test [8] was inactive. The Potency entry in test [2], in test [3], in [4], in test [6], in [9] and in [10] was “inactive” each time. Moreover, in test [5], the max response is -5.95% and 0.4%.
As to `CC1(C)S[C@@H]2[C@H](NC(=O)COc3ccccc3)C(=O)N2[C@H]1C(=O)O`, the call in [1], in test [7] and in test [8] was inactive. The Potency entry in test [2], in [3], in test [4], in [6], in [9] and in test [10] was “inactive” each time. Besides, the max response in test [5] was 0.704% and 1.33%.
For `O=c1[nH]cnc2[nH]ncc12`, the call in test [1], in test [7] and in test [8] was inactive. The Potency result in test [2], in test [3], in [4], in test [6], in test [9] and in [10] was “inactive” in each case. Further, in test [5], the max response is -0.951% and 0.0063%.
Consider `OC1C(O)C(O)C(O)C(O)C1O` (stereo not given), for which the compound was called inactive in [1], in [7] and in [8]. In addition, the Potency entry in [2], in test [3], in test [4], in test [6], in test [9] and in test [10] was “inactive” in each case. For the same compound, the max response in test [5] was 9.45% and 0%.
Regarding `COC(=O)c1cccnc1`, the call in [1], in test [7] and in test [8] was inactive. The Potency result in test [2], in [3], in test [4], in test [6], in test [9] and in [10] was “inactive” in each case. In addition, the max response in [5] is 0.779% and 5.01%.
`CN1C(=O)CC[C@H]1c1cccnc1`: the call in test [1], in test [7] and in test [8] was inactive. Moreover, the Potency result in [2], in test [3], in [4], in test [6], in test [9] and in test [10] was “inactive” throughout. Besides, in test [5], the max response was 1.45% and 7.43%.
As to `COCCOC(=O)c1ccccc1C(=O)OCCOC`, the result in [1], in test [7] and in test [8] was inactive. Further, the Potency entry in test [2], in [3], in test [4], in test [6], in test [9] and in test [10] was “inactive” throughout. In test [5], the max response is 0.573% and 0.131%.
On to `CCNC(=S)NCC`, for which the result in [1], in [7] and in [8] was inactive. The Potency entry in test [2], in test [3], in [4], in test [6], in test [9] and in [10] was “inactive” in each case. Moreover, the max response in test [5] was -2.25% and -1.34%.
For the compound `CC(=O)OCc1ccccc1`, the compound was classed as inactive in test [1], in [7] and in [8]. Moreover, the Potency result in [2], in test [3], in test [4], in test [6], in test [9] and in test [10] was “inactive” throughout. For the same compound, the max response in test [5] is -41.8% and -21%.
